# Measurements from PubChem BioAssay (EPA / NIEHS).
# Where “and” joins values, the source holds several entries; their conditions need not be identical. Identical values can stand only once. Records with an inconclusive call do not appear. More than one record can exist for a structure, and the calls need not agree. Calls of active or inactive are those of the source. Rule for the calls: active = hit-call score of the fitted dose curve at least 0.9, where 1 is the maximum; inconclusive = response in the unintended direction; inactive = score below 0.9.
# Molecular target: human CYP2C9, CYP2C9 (gene 1559) (UniProt P11712)
# Assay: NVS_ADME_hCYP2C9: NovaScreen (NVS) CYP450-related Enzyme Activity (ADME) Assay for human CYP2C9 (AID 2283108)
# Description: NVS_ADME_hCYP2C9 is a biochemical, single-readout assay that uses extracted gene-proteins from SF9 in a cell-free assay. Measurements were taken 0.75 hour after chemical dosing in a 96-well plate.NVS_ADME_hCYP2C9 is one of one assay component(s) measured or calculated from the NVS_ADME_hCYP2C9 assay. It is designed to make measurements of enzyme activity, a form of enzyme reporter, as detected with fluorescence intensity signals by Fluorescence technology.Data from the assay component NVS_ADME_hCYP2C9 was analyzed into 1 assay endpoint. This assay endpoint, NVS_ADME_hCYP2C9, was analyzed in the positive analysis fitting direction relative to Acetonitrile as the negative control and baseline of activity. Using a type of enzyme reporter, loss-of-signal activity can be used to understand changes in the enzymatic activity as they relate to the gene CYP2C9. Furthermore, this assay endpoint can be referred to as a primary readout, because this assay has produced multiple assay endpoints where this one serves a enzymatic activity function. To generalize the intended target to other relatable targets, this assay endpoint is annotated to the cyp intended target family, where the subfamily is xenobiotic metabolism.
# Binding assays used specific radioligands (tritiated, iodinated) with non-radioactive competitive displacement ligands in agonist or antagonist protocols (as indicated) and various reference compounds and inhibitors to titrate specific binding to receptors and transporters. Most enzyme assays (CYPs, kinases, phosphatases, proteases, HDACs) used recombinant protein and specific substrates (fluorescence mostly, some colorimetric and radioactive) and inhibitors, followed by a biochemical separation of substrate and product. All assays for the biochemical HTS were initially run in duplicate at a single concentration (10 uM for CYP450 assays and 25 uM for all others). […] Each assay was run with positive and negative controls, and concurrent controls on every plate. The follow-up (secondary) screen tested active chemical-pairs in concentration series, as well as a few additional assays not tested in the primary screen, some selected negative inactives, and several cases re-run in the concentration series for confirmatory purposes.
# human CYP2C9, CYP2C9 (gene 1559), sequence (P11712 whole entry, looked up): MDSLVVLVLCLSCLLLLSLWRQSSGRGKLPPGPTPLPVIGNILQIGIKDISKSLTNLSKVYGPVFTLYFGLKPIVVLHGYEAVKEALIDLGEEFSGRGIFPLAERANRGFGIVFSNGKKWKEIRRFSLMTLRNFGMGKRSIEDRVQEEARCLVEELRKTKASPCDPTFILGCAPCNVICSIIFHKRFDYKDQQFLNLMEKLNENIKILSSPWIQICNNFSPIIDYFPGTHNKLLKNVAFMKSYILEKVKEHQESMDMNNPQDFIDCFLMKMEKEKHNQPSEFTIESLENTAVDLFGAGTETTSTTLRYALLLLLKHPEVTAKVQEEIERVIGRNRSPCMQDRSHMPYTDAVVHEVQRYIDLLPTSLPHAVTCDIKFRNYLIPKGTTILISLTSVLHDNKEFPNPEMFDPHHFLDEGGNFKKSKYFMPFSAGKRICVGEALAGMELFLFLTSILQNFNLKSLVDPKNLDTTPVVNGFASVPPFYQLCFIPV
Compound,AC50,outcome
CC(C)(c1ccc(O)cc1)c1ccc(O)cc1,5.49 µM (active) [middle of 4 runs],–
S=C([S-])NCCNC(=S)[S-].[Mn+2],10 µM (active),–
CCCCCCC(C)OC(=O)COc1nc(F)c(Cl)c(N)c1Cl (stereo not given),–,inactive
CCOC(=O)NCCOc1ccc(Oc2ccccc2)cc1,10 µM (active),–
CC(C)(C)[C@@H](O)[C@@H](Cc1ccc(Cl)cc1)n1cncn1,6.81 µM (active),–
CC(=O)[C@H]1CC[C@H]2[C@@H]3CCC4=CC(=O)CC[C@]4(C)[C@H]3CC[C@]12C,7.34 µM (active),inactive
CCCCOCCOCCOCc1cc2c(cc1CCC)OCO2,4.31 µM (active),–
CCCCCOC(=O)COc1cc(N2C(=O)C3=C(CCCC3)C2=O)c(F)cc1Cl,–,inactive
CCCCC(CC)COC(=O)c1ccccc1C(=O)O (stereo not given),5.35 µM (active),–
N#CSCSc1nc2ccccc2s1,1.77 µM (active) and 5.62 µM (active),–
C=CCOC(Cn1ccnc1)c1ccc(Cl)cc1Cl (stereo not given),0.379 µM (active),–
Oc1ccc(C(c2ccc(O)cc2)C(Cl)(Cl)Cl)cc1,2.08 µM (active),–
S=C(S)NCCNC(=S)S.[Mn+2].[S-]C([S-])=NCCN=C([S-])[S-].[Zn+2],1.63 µM (active) and 1.92 µM (active) and 4.37 µM (active),–
COC(=O)c1c(Cl)nn(C)c1S(=O)(=O)NC(=O)Nc1nc(OC)cc(OC)n1,2.89 µM (active),–
